# In the library only some 4.6% were active in any assay of this set; here they are far more common.
# Tau ThT inhib – blocks human tau fibril formation measured by thioflavin T. Potency, µM (series often up to 57.4 µM), for the others: at the highest dose activity, negative = inhibition, actives largely listed as inhibitors. AID 1460. 270,000 compounds, 2.1% hits. P10636. recombinant tau K18 P301L, heparin-induced fibrillization, ThT fluorescence; also: potency is read from the fitted curve at half-maximal effect; nearly all actives have a fitted effect of over 55% in size
# Target sequence (P10636 561-689 P618L limits assumed): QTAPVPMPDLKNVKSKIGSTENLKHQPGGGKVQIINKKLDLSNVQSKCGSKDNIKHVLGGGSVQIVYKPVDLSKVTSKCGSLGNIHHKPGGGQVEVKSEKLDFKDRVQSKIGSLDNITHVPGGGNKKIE
#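 Heparin-induced (20 uM) aggregation of recombinant human K18 P301L tau, 15 uM unlabeled with 0.24 uM labeled, pH 7 acetate buffer, 6 hr at 37 C with compound. Fibrils quantified by 30 uM ThT fluorescence after 1 hr ambient incubation.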
# TRb-SRC2 inh – inhibitors of human thyroid hormone receptor beta-SRC2 interaction. P10828. TRbeta-SRC2 peptide binding, fluorescence polarization; receptor liganded with 1 µM T3. Potency, µM (doses to about 106 µM), inactives show top-dose activity change, negative = inhibition, hits mostly inhibitors. 280,000 compounds, 0.065% hits. AID 1469;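 also: potency is read from the fitted curve at half-maximal effect; plate controls were bound peptide for no effect and peptide without receptor for full effect; nearly all actives have a fitted effect of over 50% in size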
# Target sequence (P10828 whole entry, looked up): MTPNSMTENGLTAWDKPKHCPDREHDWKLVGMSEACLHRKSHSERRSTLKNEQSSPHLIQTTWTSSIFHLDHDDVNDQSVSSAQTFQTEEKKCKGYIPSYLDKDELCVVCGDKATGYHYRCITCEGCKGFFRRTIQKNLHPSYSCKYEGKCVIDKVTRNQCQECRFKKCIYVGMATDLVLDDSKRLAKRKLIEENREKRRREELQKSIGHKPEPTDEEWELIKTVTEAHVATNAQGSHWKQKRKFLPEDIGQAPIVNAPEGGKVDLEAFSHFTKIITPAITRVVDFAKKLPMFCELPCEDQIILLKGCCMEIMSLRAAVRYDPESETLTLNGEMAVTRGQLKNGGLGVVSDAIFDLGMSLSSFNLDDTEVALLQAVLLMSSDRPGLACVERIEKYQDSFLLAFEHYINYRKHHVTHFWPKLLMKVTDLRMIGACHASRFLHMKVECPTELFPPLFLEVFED
#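 Fluorescence polarization of 20 nM Texas Red SRC2 peptide with 0.6 uM human TRb ligand-binding domain, in Tris buffer with 1uM T3 and 5% DMSO. Incubated 5 hr ambient; normalized to unbound and bound controls.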
# Tau fibril FP – inhibitors of human tau fibril formation; P10636; 280,000 compounds, 0.39% hits; Potency, µM (doses to about 57.7 µM), for inactives: at the top dose activity, negative = inhibition, usual class: inhibitors; AID 1468; K18 P301L tau heparin fibrillization, Alexa594 FP, 6 h; also: potency is read from the fitted curve at half-maximal effect; nearly all actives have a fitted effect of over 55% in size
#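 Recombinant K18 P301L […], labeled with Alexa 594 at 0.24 uM over 15 uM unlabeled; heparin inducer 20 uM final; 37 C, 6 hr; FP endpoint.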
# PNC assembly inh – perinucleolar compartment assembly inhibition; 140,000 compounds, 3.1% hits; PC3M PTB-GFP, PNC prevalence imaging, 16 h; stronger effect = lower value; activity change (PNC), negative = inhibition, % at 10 µM;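 active = readout at or below -70, meaning at least 70% loss of cells showing the perinucleolar compartment, a nuclear body marking cancer cells; inconclusive = readout between -30 and a set limit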;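 also: plate controls were DMSO wells for no effect and camptothecin positive control wells for full effect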
#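 Read-out is percentage of cells bearing a perinucleolar compartment, from automated 20x imaging of fixed, Hoechst-stained PC3M PTB-GFP cells. Cells were seeded 4 h, then exposed 16 h to compound (23 nl of library stock) in duplicate plates.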
# Tau fluor counter – counter-screen for tau fibril formation inhibitors; 280,000 compounds, 0.93% hits; tau K18 P301L (four-repeat tau fragment) Alexa594 fluorescence, heparin fibrillization; Potency, µM (titrated, usually from 57.7 µM), for the others: top-dose activity change, negative = decrease; also: potency is read from the fitted curve at half-maximal effect; nearly all actives have a fitted effect of over 55% in size
#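 Human K18 P301L tau (15 uM unlabeled plus 0.24 uM Alexa 594-labeled, final) in 100 mM sodium acetate pH 7 was mixed with compound and 20 uM heparin and incubated 6 hr at 37 C.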
# TexasRed fluor – Texas Red fluorescence interference in TRb-SRC2 counter-screen. Potency, µM (series often up to 106 µM), without a hit: at the top dose fluorescence change, negative = quenching. 280,000 compounds, 0.29% hits. TRb/SRC2 Texas Red total fluorescence interference. AID 1479; active = well fitted curve in either direction with a large enough effect; inconclusive = small, poorly fitted or top-dose-only effect; also: potency is read from the fitted curve at half-maximal effect
#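 Human TRb ligand-binding domain at 0.6 uM with 20 nM Texas Red SRC2 peptide in Tris buffer containing 1 uM T3 and 5% DMSO, incubated with compound 5 h at ambient temperature. Total fluorescence (555/632 nm) calculated as parallel + 2 × perpendicular.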
# Active calls of the source: *; ? = inconclusive; · = no result shown; [ ] = dose if it differs, or a comment. Unless noted, calls follow the shape of the dose curve; as a rule, active = well fitted curve in the direction sought with a large enough effect; inconclusive = small, poorly fitted or top-dose-only effect, or another doubt; inactive = no such curve, though single readings can be large; an effect the other way counts as inactive or inconclusive. Unless noted, % is scaled to controls: 0 for no effect and ±100 for the full control effect.
SMILES,Tau ThT inhib,TRb-SRC2 inh,Tau fibril FP,PNC assembly inh,Tau fluor counter,TexasRed fluor
O=C(CCCc1ccc(-c2ccccc2F)cc1)Nc1ccc(O)cc1,?,-1%,?,·,11µM*[quencher],-2%
CC(=O)c1ccc(N2CCN(c3ccc(C(N)=O)cc3[N+](=O)[O-])CC2)cc1,5%,-4%,4%,·,6%,-1%
CCOC(=O)N1CCC(N2Cc3cccc(C(=O)Nc4cccc(F)c4)c3C2=O)CC1,?,7%,?,·,4µM*[quencher],-1%
CCC1CCCCN1C(=S)NC1CCCCC1 (stereo not drawn),-8%,-3%,-6%,-10,-9%,0%
CCOC(=O)c1c(C)oc2c1c(C(c1ccccc1)N1CCOCC1)c(O)c1ccccc12 (stereo not drawn),2%,5%,11%,42,1%,1%
COc1ccc(CNC(=O)CN(Cc2ccc(OC)cc2)C(=O)c2csnn2)cc1,-10%,-1%,-1%,·,-19%,1%
COC(=O)c1ccccc1NC(=O)COC(=O)c1ccccc1N=Nc1ccc(N(C)C)cc1,4.5µM*,-4%,17%,-9,?,-1%
COc1ccc(Nc2cc(C(=O)NCCc3ccccc3)c3ccccc3n2)cc1OC,-4%,-7%,3%,·,?,-1%
CNc1nc(-c2ccc([N+](=O)[O-])cc2)cs1,13µM*,-2%,11%,56,-13%,-2%
O=C(/C=C/c1ccccc1)CC(O)(c1ccccc1)C(F)(F)F (stereo not drawn),?,-2%,?,-1,-5%,2%
CCCS(=O)(=O)N1CCN(C(=O)COc2ccc(-c3ccccc3)cc2)CC1,-5%,-8%,-8%,-88*,-11%,1%
COC(=O)c1ccc(C(=O)Nc2ccc(N)cc2N)cc1,13µM*,-2%,-6%,2,-27%,7%
COc1ccc(C(=O)N2CCC(C(=O)Nc3ccccc3OC)CC2)cc1,2%,-5%,-2%,-85*,-1%,0%
Clc1cc2c(c(Cn3cnc4ccccc43)c1)OCOC2,0%,2%,4%,-100*,-4%,-1%
COC(=O)CN1C(=O)N/C(=C/c2ccc(OC)cc2)C1=O,-16%,-1%,-4%,·,-19%,-1%
Cc1cc2cc(C=C(C#N)C#N)c(Cl)nc2cc1C,3.2µM*,6%,?,-7,-13%,-7%
Cc1cc(F)ccc1S(=O)(=O)Nc1ccccc1C(=O)Nc1ccccc1-c1nc2ccccc2[nH]1,8%,4%,13µM*,31,?,2%
CCOc1ccc(Br)cc1C1C(C(=O)Nc2ccccc2OC)=C(C)Nc2nnnn21 (stereo not drawn),-3%,1%,-11%,·,-3%,-29%
CCOC(=O)c1[nH]c(C)c(C(=O)N2CCN(C(=O)c3ccco3)CC2)c1C,4%,-3%,1%,-100*,6%,0%
O=C(N/N=C/c1ccc2cccc(OCc3ccccc3)c2n1)c1ccc(Cl)cc1,-2%,2%,3%,?,-7%,-6%
O=C(N/C(=C\c1cccnc1)C(=O)N1CCOCC1)c1ccco1,-7%,-12%,4%,·,1%,0%
Cc1ccc(C(C)C)c(OCCn2cc(C(=O)c3ccco3)c3ccccc32)c1,-5%,6%,?,·,-29%,-9%
O=C(COCC(=O)Nc1cccc(C(F)(F)F)c1)Nc1cccc(C(F)(F)F)c1,5%,-15%,11µM*,20,?,-1%
O=C(Nc1nnc(C2CCCC2)s1)C1CCC1,-4%,1%,-5%,-127*,-6%,-5%
CC(C(=O)Nc1ccc(C#N)cc1)N(C)CC(=O)Nc1cccc(F)c1 (stereo not drawn),0%,2%,?,·,-9%,-2%
SMILES,Tau ThT inhib,TRb-SRC2 inh,Tau fibril FP,PNC assembly inh,Tau fluor counter,TexasRed fluor
O=C(O)c1ccc(N/N=C/c2ccc(-c3cc(Cl)ccc3Cl)o2)cc1,·,-4%,-1%[0.0958 µM],·,10%[0.0958 µM],-6%
CCn1c(SCC(=O)N2CCOCC2)nc2c(c1=O)SC(C)C2 (stereo not drawn),0%,-1%,2%,-100*,3%,-2%
CCOC(=O)c1sc(NC(=O)Nc2cccc(Cl)c2)cc1C,-23%,-10%,?,-2,3.5µM*[quencher],-1%
O=C(/C=C/c1ccc(Br)cc1)c1ccc(NC2=NCCCS2)cc1,8%,1%,10%,-93*,6%,0%
CN(CC(=O)Nc1cccc(C(F)(F)F)c1)S(=O)(=O)c1ccc2[nH]c3c(c2c1)CCCC3,-8%,3%,?,·,25µM*[quencher],2%
COn1c2c(c3c4nonc4ccc31)CCCC2,14µM*,?,?,24,?,-3%
O=C(Nc1ccc2ccccc2c1)[C@@H]1C[C@H]1[C@@H](NP(=O)(c1ccccc1)c1ccccc1)c1ccccc1,8%,2%,-6%,-119*,9%,-3%
CCOC(=O)c1c(Nc2nc(C)c(C(=O)NC)s2)sc(C)c1C,?,-2%,5%,-82*,-26%,-2%
CCCCCn1ccc(=N)cc1,4%,7%,4%,-84*,3%,1%
Cc1ccc(C(=O)NN2C(=O)CSC2=S)cc1,?,2%,-10%,-84*,-9%,5%
CC1CC1C(=O)OCC(=O)Nc1ccccc1Oc1ccccc1 (stereo not drawn),-3%,-6%,12%,·,-5%,-4%
CC(C)NC(=O)C1(c2ccccc2)CCOCC1,-20%,5%,1%,?,-7%,0%
Cc1oc2ncn(C)c(=O)c2c1C(=O)NC(C)c1ccccc1 (stereo not drawn),-1%,-29%,-14%,·,-10%,0.28µM*[quencher]
COCCNC(=O)/C(C#N)=C/c1ccc(N2CCOCC2)o1,?,0%,-1%,47,-12%,1%
CCCc1cc(C(=O)Cc2nc3ccccc3s2)c(O)cc1O,25µM*,-2%,0%,?,20µM*[quencher],-2%
Cc1nn(C)c(C)c1NC(=O)CSc1nnc(C)n1-c1ccccc1,-2%,-17%,6%,?,5%,0%
COc1ccc(NC(=S)NCC(c2ccco2)N2CCCC2)cc1 (stereo not drawn),-6%,-1%,-1%,·,-10%,0%
O=C(Nc1ccc(N2CCN(c3ncccc3C(F)(F)F)CC2)nc1)c1cccs1,7.9µM*,-1%,9%,·,13µM*[quencher],-4%
Cc1ccc(C)c(NC(=O)N2CC=C(c3c[nH]c4ccccc34)CC2)c1,?,-8%,7%,·,25µM*[quencher],-1%
Nc1ccc(/C=C/c2ccc3ncccc3c2)cc1,6.3µM*,-8%,-6%,·,-29%,-13%
COc1cccc(NS(=O)(=O)c2ccc(Br)s2)c1,-11%,5%,4%,-3,-17%,2%
